A selection: hits, their analogues and other compounds. The true share with any hit is near 1.2%.
PfHsp40 rescue: rescue of yeast from PfHsp40 toxicity, primary screen, S. cerevisiae, ATP luminescence. S. cerevisiae expressing PfHsp40, growth rescue. growth rescue, % at 12.5 µM. 0.68% of 340,000 active; in the data active means growth rescue above about 28%, passing the limit was not always enough;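 further: yeast W303a lacking pdr1 and pdr3 grown in galactose medium; growth measured after three days at 30 °C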
Sa RN4220 lethal: growth inhibition of S. aureus RN4220, primary screen, OD600. 0.33% of 330,000 active. inhibition, % (test concentration not listed). 16 h; in the data active means inhibition above about 85%;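 further: plate controls were untreated cells for no effect and reference antibiotic for full effect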
TcdB inh: TcdB glycohydrolase inhibitors, primary screen, biochemical, single point, plate reader; TcdB glycohydrolase enzymatic assay; 0.24% of 350,000 active; AID 652162, 2013; inhibition, % at 9.99 µM; in the data active means inhibition above about 10%
Sa ugtP lethal: growth inhibition of ugtP-null S. aureus, primary screen, RN4220 ugtP deletion, OD600; 16 h; growth inhibition, % (no concentration beside the values); 0.54% of 330,000 active; in the data active means growth inhibition above about 68%;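 further: plate controls were untreated wells for no effect and antibiotic for full effect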
PrP 5UTR inh: inhibition of PrP 5' UTR reporter expression | cell-based PrP 5' UTR mRNA reporter, plate reader | 0.35% of 340,000 active | AID 488862, 2010 | inhibition, % (test concentration not listed); in the data active means inhibition above about 52%; further: 0 = median of the neutral control wells
* = called active by the depositor; nt = no result shown.

SMILES | PfHsp40 rescue | Sa RN4220 lethal | TcdB inh | Sa ugtP lethal | PrP 5UTR inh
COc1ccc(-c2cc(=O)oc3c(C)c(OCC(=O)N(C)C)ccc23)cc1 | 1 | 1 | 1 | 2 | -13
O=C(O)CNC(=O)c1cccc(C(F)(F)F)c1 | 0 | 1 | 1 | 2 | 11
NC1C2CN(c3nc4c(cc3F)c(=O)c(C(=O)O)cn4-c3ccc(F)cc3F)CC12 (stereo not drawn) | 1 | 100* | nt | 98* | -8
Cc1nc(C)c(-c2csc(Nc3cccc(O)c3)n2)s1 | 0 | -1 | 1 | 0 | -91
C[C@@H]1CCCCO[C@@H](CN(C)C(=O)c2ccccc2)[C@@H](C)CN([C@@H](C)CO)C(=O)c2cc(NS(C)(=O)=O)ccc2O1 | nt | nt | 0 | nt | nt
CCN(CC)N=Nc1[nH]nc2nc(C)cc(C)c12 | 45* | 13 | nt | 45 | -8
Clc1ccc(C[n+]2c(-c3ccccc3)cc(-c3ccccc3)cc2-c2ccccc2)cc1 | 0 | 100* | 2 | 100* | -19
CCn1ncc(/C=N\NC(=O)c2ccc3c(c2)c(C)c(C)n3Cc2ccccc2)c1C | 0 | nt | nt | nt | -22
CC1=CC2=NC(=O)/C(=C\c3cccn3CCOc3cccc(C)c3)C(=N)N2O1 | 44* | 2 | 0 | 7 | -17
O=C(O)c1cc(NS(=O)(=O)c2ccc(NC3CCCCC3)c([N+](=O)[O-])c2)cc(C(=O)O)c1 | 3 | 7 | 13* | -1 | -25
COc1ccc(CCn2c(C3CCCCC3)nc3c(c(=O)c4ccccc4n3C)c2=O)cc1OC | 104* | 2 | 0 | 2 | -14
NS(=O)(=O)c1ccc(N2N=C(c3ccc(Br)cc3)CC2c2ccc(F)cc2)cc1 (stereo not drawn) | -1 | 98* | nt | 45 | -33
COc1ccc(C2CC(O)(c3ccccc3)Oc3cc(OC)c(OC)c(OC)c32)cc1 (stereo not drawn) | -2 | 5 | -1 | 8 | -15
Oc1ccccc1Cn1nnc2ccccc21 | -1 | 2 | 1 | 5 | -20
Clc1ccc(OCc2nc(-c3ccncc3)no2)c(Br)c1 | 597* | -1 | 1 | 0 | -88
CCOc1cccc(/C=N/NC(=S)Nc2cc(S(=O)(=O)N3CCOCC3)ccc2N2CCOCC2)c1O | 60* | nt | -2 | nt | 16
CCCCCCCN1N=C(C)C(C(=O)c2ccccc2)C1=O (stereo not drawn) | 381* | 42 | nt | 22 | -9
O=S(=O)(Nc1nc2ccccc2nc1N1CCN(c2ccccn2)CC1)c1ccc(Cl)cc1 | 142* | 5 | nt | 4 | 0
O=S(=O)(Nc1ccccc1)c1ccc(-c2cnc(C3CC3)o2)cc1 | 2 | 51 | 1 | -2 | -12
CCCCCCCCCCCCCCCC[n+]1ccccc1 | 1 | 100* | 3 | 100* | 10
CC(C)NC(=O)Nc1ccc2c(c1)C(=O)N([C@H](C)CO)C[C@H](C)[C@H](CN(C)S(C)(=O)=O)OCCCC[C@@H](C)O2 | nt | nt | -8 | nt | nt
COc1cc(C=Nn2cnc3scc(-c4cccs4)c3c2=O)cc(OC)c1OC | nt | -1 | nt | -1 | nt
Cc1ccc2c(c1C)-c1c(ccc(C)c1C)C(=O)C2=O | 171* | nt | 1 | nt | -44
CC(=O)N1[C@@H]2Cn3c(ccc(-c4ccccc4F)c3=O)[C@H]1[C@@H](C(=O)NC1CCC1)[C@@H]2CO | nt | nt | 1 | nt | nt
C[C@]12CCC(=O)C[C@@H]1CC[C@@H]1[C@@H]2CC[C@]2(C)[C@@H](O)CC[C@@H]12 | -1 | 3 | 2 | 11 | -12
SMILES | PfHsp40 rescue | Sa RN4220 lethal | TcdB inh | Sa ugtP lethal | PrP 5UTR inh
CCc1ccc(Nc2n[n+](-c3ccccc3)c(-c3ccc(OC)c(Br)c3)s2)cc1 | 1 | 1 | 11* | -1 | -9
COc1ccc(Cl)cc1NC(=O)CN(C)C(=O)c1cc2c(s1)CCCC2 | 2 | -6 | 12* | -7 | -32
N#C[C@@H]1[C@@H](c2ccccc2-c2cccc(F)c2)[C@@H](CO)N1C(=O)C1CCC1 | nt | nt | 1 | nt | nt
Cc1cc(C)c2nc(NNC(=O)c3ccc(S(=O)(=O)N4CCCC(C)C4)cc3)sc2c1 (stereo not drawn) | 97* | 22 | 1 | -8 | 7
O=C(NC1CCCC1)C(c1ccncc1)N(Cc1ccccc1)C(=O)c1ccc(-c2ccccc2)[nH]1 (stereo not drawn) | 0 | 8 | nt | 5 | -13
CCCCN1C(=N)N([C@@H](C)CN2CCC[C@H]2CN2C(N)=NC[C@@H]2Cc2ccccc2)C[C@H]1[C@H](C)CC | 1 | nt | 0 | nt | -19
C=CCN(CC=C)S(=O)(=O)c1ccc(NC(=S)NC(=O)c2ccco2)cc1 | 55* | 0 | nt | 10 | -17
O=c1c(Br)ccc(Br)cc1Br | 77* | 20 | 1 | 50 | -18
CN(Cc1c(C(=O)NN=Cc2ccccc2F)nnn1-c1nonc1N)c1ccccc1 | nt | 5 | nt | 4 | nt
Cc1ccn2c(Cc3ccccc3)c(-c3ccc(F)cc3)nc2c1 | nt | nt | 10* | nt | nt
Cn1ncc(Br)c1C(=O)N/N=C/c1cccc(OC2CSC2)c1 | -1 | nt | 31* | nt | -8
C[C@H](NC(=O)OC(C)(C)C)C(=O)NN=CC1=Cc2ccccc2OC1 | nt | 3 | nt | 2 | nt
CC=Cc1ccc2n(c1=O)C[C@H]1[C@H](CO)[C@@H](C(=O)NCCN3CCCCC3)N(C(C)=O)[C@@H]21 (mixture of isomers) | nt | nt | 0 | nt | nt
CCCOc1ccc(C(=O)NNC(=S)NC(=O)c2ccco2)cc1 | 108* | 87* | 1 | 90* | -26
COc1ccccc1CNC(=O)CCCn1nc(C)n2ccnc2c1=O | 2 | -4 | 1 | 1 | -6
CC(C)(C)c1ccc(C(=O)OC/C(O)=C(\C#N)c2nc3ccccc3s2)cc1 | -3 | 78 | 0 | 85* | -1
Cc1ccc(C(=O)ONc2ccc(N=NC(=O)c3ccccc3O)cc2)cc1 | -1 | 0 | nt | 35 | nt
Cc1ccccc1N=Nc1ccc(O)c2ncccc12 | -1 | 41 | 1 | 24 | 20
O=C1CC(N(CCc2ccccc2)C(=S)Nc2ccccc2)C(=O)N1c1ccc(Br)cc1 (stereo not drawn) | 1 | 98* | 0 | 98* | -18
CCCN1C(=O)C(=NOCC(=O)NCC(F)(F)F)c2ccccc21 | nt | 6 | nt | -6 | nt
Cc1noc(C)c1S(=O)(=O)Nc1ccc2c(c1)CC(=O)N([C@@H](C)CO)C[C@@H](C)[C@H](CN(C)Cc1ccc(C(=O)O)cc1)O2 | nt | nt | 0 | nt | nt
Cc1nc(N)nc(N)c1/C=C/C(C)(C)c1ccc(Cl)cc1 | 151* | 99* | 1 | 100* | 50
CC(C)(C)C(=O)NC(=S)NNC(=O)c1ccncc1 | 1 | 19 | -1 | -2 | -1
N=c1c2c(-c3ccccc3)c(-c3ccccc3)n(Cc3ccco3)c2ncn1CCCN1CCOCC1 | 0 | -3 | 1 | 6 | 2
Nc1ccc(Nc2ccccc2)c(S(=O)(=O)O)c1 | 41* | nt | -3 | nt | nt
Cc1ccc(NC(=O)ON=Cc2cccc([N+](=O)[O-])c2)cc1 | nt | 4 | nt | 1 | nt
CN1C(=O)C2C(C3CC3)N3C(=O)CN(CC4CC4)C(=O)[C@@]3(C)C2C1=O (stereo partly drawn) | nt | 2 | nt | 12 | nt

Assay outcomes as filed in PubChem BioAssay.
